Source: PubChem BioAssay (NCI)
The panel holds about 83,000 compounds, 20% with a hit somewhere; the sample as a whole holds those more often.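 Growth was measured after 48 h exposure to one concentration of compound in 96-well plates. Values under 10 count as active.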

Assays:
Test in all cases: NCI-60 one-dose screen, 48 h (100 = growth as untreated, 0 = no growth, -100 = all killed)
Conditions in all cases: 10 µM unless noted
[1] = test system: DU-145 prostate
[2] = test system: K-562 leukemia
[3] = test system: MALME-3M melanoma
[4] = test system: MDA-MB-231 breast
[5] = test system: RXF 393 renal
[6] = test system: SF-268 CNS
[7] = test system: SF-295 CNS
[8] = test system: SF-539 CNS
[9] = test system: UACC-257 melanoma
[10] = test system: M14 melanoma
[11] = test system: HCT-15 colon
[12] = test system: HT29 colon
[13] = test system: SNB-75 CNS
[14] = test system: SNB-19 CNS
[15] = test system: U251 CNS
[16] = test system: PC-3 prostate
[17] = test system: SK-MEL-5 melanoma
[18] = test system: UACC-62 melanoma
[19] = test system: LOX IMVI melanoma
[20] = test system: SK-MEL-28 melanoma

Measured: growth

COc1ccc(O)c(-c2cc(-c3ccccc3)c(C#N)c(=O)[nH]2)c1
inactive: [1] 102% | [2] 68.9% | [3] 112% | [4] 89.9% | [5] 104% | [6] 103% | [7] 95.2% | [8] 98.1% | [9] 85% | [10] 94.9% | [11] 100% | [12] 118% | [13] 93.8% | [14] 103% | [15] 73.4% | [16] 78.3% | [17] 73.7% | [18] 86.1% | [19] 64.3% | [20] 113%

Oc1ccccc1-c1nc2ccccn2c1NCCN1CCOCC1
inactive: [1] 102% | [2] 83% | [3] 96.2% | [4] 92.7% | [5] 109% | [6] 96.1% | [7] 98% | [8] 97.2% | [9] 96.2% | [10] 96.5% | [11] 99.4% | [12] 93.8% | [13] 80.2% | [14] 99.7% | [15] 97% | [16] 87.4% | [17] 98.7% | [18] 95.3% | [19] 94.4% | [20] 94.4%

NS(=O)(=O)Oc1ccc(NC(=O)C23CC4CC(CC(C4)C2)C3)cc1Cl
inactive: [1] 99.8% | [2] 94.6% | [3] 97.6% | [4] 90.5% | [5] 111% | [6] 88.1% | [7] 101% | [8] 87.3% | [9] 90.2% | [10] 97.3% | [11] 101% | [12] 103% | [13] 84.3% | [14] 90.9% | [15] 96% | [16] 94.5% | [17] 91.1% | [18] 86.8% | [19] 82.9% | [20] 104%

COc1ccc(-c2cncnc2N)cc1OC
inactive: [1] 114% | [2] 103% | [3] 111% | [4] 112% | [5] 112% | [6] 103% | [7] 97.5% | [8] 107% | [9] 111% | [10] 103% | [11] 103% | [12] 111% | [13] 88.3% | [14] 108% | [15] 97.7% | [16] 90.6% | [17] 106% | [18] 112% | [19] 98.6% | [20] 106%

C=C(Cl)COC(=O)C(C)(C)O
inactive: [1] 102% | [2] 93.7% | [3] 98.7% | [4] 121% | [5] 111% | [6] 101% | [7] 102% | [8] 102% | [9] 92.2% | [10] 103% | [11] 102% | [12] 92.8% | [13] 84.6% | [14] 105% | [15] 100% | [16] 92.8% | [17] 106% | [18] 111% | [19] 94.8% | [20] 97.7%

CC(=O)OCCc1ccccc1
inactive: [1] 134% | [2] 79.2% | [3] 87.8% | [4] 110% | [5] 107% | [6] 128% | [7] 101% | [8] 103% | [9] 100% | [10] 78.6% | [11] 107% | [12] 107% | [13] 74.4% | [14] 102% | [15] 100% | [16] 99.2% | [17] 105% | [18] 100% | [19] 101% | [20] 111%

CN1CCN(C(=O)[C@]23CCC(C)(C)C[C@@H]2C2=CC[C@@H]4[C@@]5(C)Cc6c([nH]c7ccccc67)C(C)(C)[C@@H]5CC[C@@]4(C)[C@]2(C)CC3)CC1
inactive: [1] 84.6% | [2] 66.1% | [3] 90.2% | [4] 79% | [5] 80.1% | [6] 84.6% | [7] 92.2% | [8] 76.7% | [9] 86.1% | [10] 78% | [11] 81.5% | [12] 71.3% | [13] 56.6% | [14] 91.8% | [15] 78.3% | [16] 64.8% | [17] 94% | [18] 95.9% | [19] 77.4% | [20] 89.6%
